Screening results deposited in PubChem by Bradner/Qi Labs at DFCI.
CBX7 AlphaScr: inhibitors of human CBX7 binding to H3K27me3 peptide | O95931 | AlphaScreen His6-CBX7 / biotin-H3K27me3 peptide binding; active compounds read low | AID 1224903 | hit rate 1.1% among 66,000 | normalised signal (fraction of DMSO) (concentration not given with the values); in the data active = normalised signal below about 0.5
Target sequence (O95931 whole entry, looked up): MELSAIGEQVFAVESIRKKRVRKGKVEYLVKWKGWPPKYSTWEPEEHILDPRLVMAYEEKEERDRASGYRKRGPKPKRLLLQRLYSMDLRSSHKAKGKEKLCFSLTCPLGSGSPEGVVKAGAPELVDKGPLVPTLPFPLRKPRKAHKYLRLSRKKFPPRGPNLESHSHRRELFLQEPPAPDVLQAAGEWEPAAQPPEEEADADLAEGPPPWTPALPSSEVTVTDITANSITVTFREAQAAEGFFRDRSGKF
* hit, by the source's call. The sample as a whole holds a higher share of hits than the screen did.

SMILES	CBX7 AlphaScr
COC(=O)c1ccc(Nc2cc(C)nc3ccc(OC)cc23)cc1	1.1
CCCN1CCN(C(=O)C2CCCN(c3nc4ccc(OCC)cc4s3)C2)CC1 (stereo unspecified)	0.29*
Cc1c(-c2ccccc2)nc2sc3c(c2c1N)CCCC3	0.47*
CCN(CC)S(=O)(=O)c1ccc(C(=O)Nc2nnc(C3CC3)o2)cc1	0.003*
COC(=O)c1c[nH]n2c(NC3CCC(C)CC3)c(-c3ccc(F)cc3)nc12 (stereo unspecified)	0.25*
Cc1ccc(NC2c3ncccc3C(=O)N2Cc2ccc(F)cc2)cc1 (stereo unspecified)	0.44*
O=C(c1ccc2c(c1)N(Cc1ccccc1)CCS2)N1CCc2ccccc21	0.81
COCCCNC(=O)CCCc1cc(-c2ccc(OC)cc2)on1	1
O=C(CN1C(=O)COc2ccc(S(=O)(=O)N3CCOCC3)cc21)NCCC1=CCCCC1	1
COc1ccc(Cc2noc(-c3cc(-c4ccncc4)nc4ccccc34)n2)cc1	0.49*
CCOC(CNC(=O)C1CCN(C(=O)c2cc3sccc3n2C)CC1)OCC	0.89
CCOC(=O)c1cnc2ccc(OCC)cc2c1Nc1ccc2c(c1)OCCO2	0.87
COc1ccc(OC)c(NC(=O)CCC(=O)Nc2ccc3nc(N4CCN(C)CC4)cc(C)c3c2)c1	0.99
Cc1ccc(S(=O)(=O)Nc2ccc3c(c2)ncn3C(C)(C)C)cc1	0.89
CCOCCCNC(=O)CCc1nc(-c2ccc(C)cc2)no1	1
O=C(CSc1nnc(-c2cccnc2)o1)Nc1ccc(Br)cc1	1
O=C1CC(NCCN2CCOCC2)C(=O)N1c1ccc(Br)cc1 (stereo unspecified)	0.46*
O=C(CS(=O)(=O)c1nc(-c2ccc3c(c2)OCO3)cn1-c1ccccc1)Nc1cccc(F)c1	0.94
COc1ccc(Cl)cc1N1CC(c2nc3ccccc3n2Cc2ccc(C)cc2)CC1=O (stereo unspecified)	0.87
CC(NC(=O)C(=O)NCc1cccnc1)C(c1cccs1)N1CCN(c2ccccc2F)CC1 (stereo unspecified)	0.93
CCOc1ccc2nc(N3CCCC(C(=O)N4CCN(c5cccc(C)c5)C(C)C4)C3)sc2c1 (stereo unspecified)	0.49*
CCOc1ccc(N2C(=O)CC(NCCc3ccccn3)C2=O)cc1 (stereo unspecified)	0.86
CC(C)n1cnc2cc(NCc3ccccn3)ccc21	0.23*
Cc1ccccc1NC(=O)c1nc[nH]c1C(=O)Nc1ccccc1C	0.74
CCOCCCNC(=O)C1CCCN(c2nc3ccc(OCC)cc3s2)C1 (stereo unspecified)	1.1
SMILES	CBX7 AlphaScr
CCOc1ccc(C(=O)c2cn(Cc3ccc(F)cc3)c3ccccc3c2=O)cc1	0.61
Ic1ccc(-c2csc(Nc3ccc4ccccc4c3)n2)cc1	0.88
COC(=O)c1ccc(N2C(=O)CC(NCCN3CCOCC3)C2=O)cc1 (stereo unspecified)	0.92
CCc1ccccc1Nc1nc(-c2c(C)nc3ncccn23)cs1	0.77
CCOc1ccccc1NC(=O)CSc1nccn1-c1cc(C)cc(C)c1	0.63
CCCn1cnc2cc(NCc3cccc(OC)c3)ccc21	0.56
Cc1ccn2c(Nc3ccccc3C)c(-c3ccccn3)nc2c1	0.0084*
COc1ccc(-c2nnc(NC(=O)c3ccc(S(=O)(=O)N4CCC(C)CC4)cc3)o2)c(OC)c1	0.92
CCOCCCNC(=O)CN1C(=O)COc2ccccc21	1.1
Cc1cc(N2CC(C)CC(C)C2)nc2ccc(NC(=O)CCC(=O)NCC3CCCO3)cc12 (stereo unspecified)	1
CCOC(=O)N1CCN(C(=O)Cn2nc(Cc3cccnc3)c3ccccc3c2=O)CC1	1.1
COc1ccc(OCC(O)Cn2c(=N)n(CCN3CCOCC3)c3ccccc32)cc1 (stereo unspecified)	1
c1csc(-c2nc3ccccn3c2Nc2ccc3c(c2)OCCO3)c1	0.77
CCOc1ccc(C(=O)Nc2cccc(-c3nc4cc(C)ccc4o3)c2C)cc1	1
COc1cccc(-c2nn(C)c3sc(C(=O)Nc4ccc(OC)cc4OC)cc23)c1	0.94
COc1ccc(OC)c(NC(=O)CSc2nccn2-c2ccccc2)c1	0.76
Cc1oc(-c2cccc(F)c2)nc1CSCC(=O)NC1CCCCC1	1.2
CCC(C)NC(=O)C1c2ccccc2C(=O)N1Cc1ccc(OC)cc1 (stereo unspecified)	1.1
COc1ccc(NC(=O)CNC(=O)Cn2cnc3sc(C)c(C)c3c2=O)cc1Cl	0.97
COc1ccc(C(=O)Nc2nc(-c3ccccc3)ns2)cc1OC	0.91
O=C(O)c1cccc(Nc2cc3ccccc3c(=O)[nH]2)c1	1.1
CC(C)OCc1ccc(O)c2ncccc12	0.0041*
COc1cc(OC)cc(-c2nc(-c3ccccc3)c(-c3ccc(F)cc3)[nH]2)c1	0.88
O=C(CS(=O)(=O)c1nc(-c2ccccc2)cn1-c1ccc(Cl)cc1)Nc1ccc(F)cc1	0.86
Cc1ccc2nsnc2c1NC(=O)c1cc(Cl)ccc1Cl	1
CCC(=O)NCCc1nc2ccccc2n1Cc1ccccc1C	1.1
Cc1cccc(CSc2nc3ccncc3n2Cc2nc(-c3ccccc3F)oc2C)c1	1
